This is a sample that favours compounds with a hit; in the whole collection about 11% have one here.
IMPase Li cell: IMPase inhibition in cells with lithium potentiation. CHO-M1 cells, IP1 TR-FRET (IP-One), carbachol + lithium. Potency, µM (doses to about 59.4 µM), inactives show at the top dose activity, negative = IMPase inhibition, actives largely listed as inhibitors. hit rate 0.35% among 210,000; active means well fitted inhibition curve with a large enough effect; inconclusive means small, poorly fitted or top-dose-only effect; inactive means no such curve, though single readings can be large or run the other way;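 further: IP1 builds up when IMPase is blocked and the TR-FRET signal falls; potency means the concentration at half of the fitted maximal effect; plate controls were basal vehicle for no effect and high inhibitor control for full effect; nearly all actives have a fitted effect of over 50% in size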
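CHO cells stably expressing M1 receptor (2000/well, cultured 16–30 h) treated 30 min at 37C with compound plus low lithium. Cytosolic IP1 by TR-FRET (665/620 ratio and 620 channel) after 10 min lysis; AC50 by Hill fit.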
PNC inhibitor: perinucleolar compartment assembly inhibition; PC3M PTB-GFP, PNC prevalence imaging, 16 h; hits give low values; activity change (PNC), negative = inhibition, % at 10 µM; hit rate 3.1% among 140,000;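 active means readout at or below -70, meaning at least 70% loss of cells showing the perinucleolar compartment, a nuclear body marking cancer cells; inconclusive means readout between -30 and a set limit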;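 further: plate controls were DMSO wells for no effect and camptothecin positive control wells for full effect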
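Read-out is percentage of cells bearing a perinucleolar compartment, from automated 20x imaging of fixed, Hoechst-stained PC3M PTB-GFP cells. Cells were seeded 4 h, then exposed 16 h to compound (23 nl of library stock) in duplicate plates.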
ALDH1A1 inh: ALDH1A1 (human) enzyme inhibition | P00352 | Potency, µM (series often up to 75.3 µM), without a hit: at the highest dose activity, negative = inhibition, usual class: inhibitors | Purified ALDH1A1, NADH fluorescence, propionaldehyde substrate | hit rate 7.3% among 220,000;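 further: potency means the concentration at half of the fitted maximal effect; plate controls were no enzyme wells and a reference inhibitor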
IMPase inh: membrane-permeable compound that blocks inositol monophosphatase. CHO-M1 cells, IP1 accumulation, HTRF TR-FRET ratio. inhibition (IP1 accumulation), % at 46.1 µM. AID 901. 120,000 tested, under 10 active. P97697; active means well fitted curve in the direction sought with a large enough effect in the signal ratio, not every such curve was filed as active; inconclusive means small, poorly fitted or top-dose-only effect, or a change in a side signal; inactive means no such curve, though single readings can be large or run the other way; the % refers to the signal ratio;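 further: cells stimulated with carbachol in lithium chloride buffer; plate controls were DMSO basal wells for no effect and reference inhibitor wells for full effect; higher means more IMPase inhibition seen as more IP1 and lower FRET ratio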
Target sequence (P97697 whole entry, looked up): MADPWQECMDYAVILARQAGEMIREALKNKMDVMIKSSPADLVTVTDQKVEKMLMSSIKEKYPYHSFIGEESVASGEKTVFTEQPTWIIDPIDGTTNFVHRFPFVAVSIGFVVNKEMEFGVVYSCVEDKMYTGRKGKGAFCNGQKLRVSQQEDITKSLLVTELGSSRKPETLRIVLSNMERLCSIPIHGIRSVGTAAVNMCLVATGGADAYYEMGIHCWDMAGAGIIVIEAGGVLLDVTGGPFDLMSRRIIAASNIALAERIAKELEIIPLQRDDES
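CHO-M1 cells (CHO stably expressing M1 receptor), compound up to 46 uM final, stimulated with carbachol (50 uM as added) in buffer with 50mM LiCl, pH 7.4, 30 min at 37C. Cytosolic IP1 read by TR-FRET; AC50 from Hill fits.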
HPGD inh: inhibitors of human 15-hydroxyprostaglandin dehydrogenase (HPGD); purified HPGD, NADH fluorescence kinetic, PGE2 substrate; hit rate 4.3% among 150,000; P15428; Potency, µM, for inactives: at the highest dose activity change, negative = inhibition, actives largely listed as inhibitors; further: potency means the concentration at half of the fitted maximal effect
Target sequence (P15428 whole entry, looked up): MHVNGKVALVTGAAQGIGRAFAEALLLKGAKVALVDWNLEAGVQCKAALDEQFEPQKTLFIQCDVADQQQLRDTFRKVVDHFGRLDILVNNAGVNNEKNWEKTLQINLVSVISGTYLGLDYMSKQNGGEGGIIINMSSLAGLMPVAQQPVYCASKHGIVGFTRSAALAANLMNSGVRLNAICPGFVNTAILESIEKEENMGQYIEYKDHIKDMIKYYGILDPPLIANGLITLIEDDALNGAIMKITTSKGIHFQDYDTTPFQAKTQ
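NADH formation kinetics: reaction with 30 uM PGE2 and 1 mM NAD+ (final), 20 nM enzyme, Tris-HCl pH 8 with Tween 20, after 15 min compound preincubation at room temperature. Fluorescence change, last versus first of five reads.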
* = called active by the depositor; ? = inconclusive; . = no result shown; ! = a repeat was not active; [ ] = another dose, or the depositor's remark. Unless noted, the call rests on the fitted dose curve; in most records, active means well fitted inhibition curve with a large enough effect (not every such curve was filed as active); inconclusive means small, poorly fitted or top-dose-only effect, or another doubt; inactive means no such curve, though single readings can be large or run the other way. Unless noted, on the % scale 0 is the no-effect control and ±100 the full control effect.

SMILES	IMPase Li cell	PNC inhibitor	ALDH1A1 inh	IMPase inh	HPGD inh
C[C@@H](Cc1ccc(Cl)cc1Cl)NO	-7%	.	11%[13.5 µM]	.	-3%
O=c1[nH]c(=S)n(C2CC2)c(O)c1C=NCCN1CCOCC1	.	.	12%	.	.
COc1ccc(CN2CCCCC2c2cccnc2)cc1C (configuration not stated)	7%[38.3 µM]	34	2%	9	-12%
CN(C)CCN(C)CCc1ccc(Cl)c(Cl)c1	-27%	.	-11%	4	-6%
CN1C(=O)C(Cc2cccc3ccccc23)C(=O)N(C)C1=O	21%[38.3 µM]	6	?	-2	-23%
Nc1ccccc1O.O.O=C(O)[C@H]1[O][Sb][O][C@H]1C(=O)O	7%	.	3.2µM*	.	-6%
COc1cc(/C=N/NP(=S)(c2ccccc2)c2ccccc2)ccc1O	29%[38.3 µM]	36	?	1	-21%
CCC(C)n1c(O)c(/C=N/Nc2ccccc2)c(=O)[nH]c1=S (configuration not stated)	14%	-24	3.5µM*	.	-23%
CC1(C)CSC(Nc2ccc(F)c(Cl)c2)=N1	5%[38.3 µM]	6	20%	4	-14%
O=C(NC1CN2CCC1CC2)c1ccc(-c2ccc([N+](=O)[O-])cc2)o1 (configuration not stated)	10%	26	0.45µM*	.	-29%
CCN(CC)C(=O)N[C@H]1C=C2c3cccc4[nH]cc(c34)C[C@@H]2N(C)C1	1%	.	?	0[20.6 µM]	?
CC(C)(C)c1cc(O)ccc1O	0%	.	3.5µM*	.	-2%
O=C(OCC(=O)c1ccc([N+](=O)[O-])cc1)/C(=C/c1ccc(Cl)cc1)NC(=O)c1ccccc1	-2%	?	7.9µM*	.	-15%
CSC1=NP(=S)(SC)N2CCCC2=C1C#N (configuration not stated)	0%[38.3 µM]	8	1%	-2	8%
CCOP(=O)(OCC)c1nc(-c2cccc3ccccc23)oc1NCc1ccccc1	9%	?	?	-5	?
O=P1(Nc2cccnc2)COc2ccccc2OC1	5%[38.3 µM]	-7	-5%	-6	7.1µM*
CCCCn1c(O)c(C(CC)=NCCN2CCOCC2)c(=O)[nH]c1=O	27%[38.3 µM]	0	?	6	-13%
CCOC(=O)c1c(-n2c(C)cc(C=C3C(=O)NC(=O)NC3=O)c2C)sc2c1CCCC2	13%[38.3 µM]	36	-2%	11	-17%
CC12CN3CC(C)(CN(C1)C3c1cccs1)C2O (configuration not stated)	18%[38.3 µM]	-107*	3%	6	-13%
C/C(CC(c1ccccc1)c1c(O)c2ccccc2oc1=O)=N\NC(N)=S (configuration not stated)	-7%	-16	?	.	?
CO[C@@H]1CC=C2CCN3CCC4=C(CC(=O)OC4)[C@]23C1	.	.	.	-1	.
Cc1ccc(-n2nc(C)c3c2OC(N)=C(C#N)C3c2cccs2)cc1 (configuration not stated)	-2%[38.3 µM]	27	13µM*	10	-13%
O=c1[nH]c(=O)n(Cc2ccccc2)c(O)c1C=Nc1ccc(CN2CCOCC2)cc1	.	27	14µM*	6	.
CCOC(=O)c1c(/N=C/C2C(=O)NC(=S)NC2=O)sc2c1CCC2	2%	.	18µM*	.	.
CCCCCCCCOC(=O)c1ccccc1C(=O)OCCCCCCCC	3%	.	25µM*	.	-10%
SMILES	IMPase Li cell	PNC inhibitor	ALDH1A1 inh	IMPase inh	HPGD inh
CCCCC(=O)N/N=C/c1c(O)n(Cc2ccco2)c(=O)[nH]c1=O	2%	18	1%	-14	-30%
Cc1ccc(/C=C2/C(=O)NC(=O)N(C)C2=O)cc1	-3%	-26	0%	.	-29%
COc1ccc(OC)c(NC(=O)Cn2cc(C(=O)c3ccccc3)c3ccccc32)c1	.	.	.	-1	.
COc1ccc(C(c2ccc(OC)cc2)C(Cl)(Cl)Cl)cc1	40%	.	14µM*!	.	-8%
CCc1ccccc1N1C(=O)/C(=C/c2ccc(N3CCN(C)CC3)o2)C(=O)NC1=S	11%	4	?	.	-6%
C[C@]1(C(=O)O)CCC[C@]2(C)c3cc(O)ccc3CC[C@@H]12	14%	.	2%	-3	-13%
Cc1c(N=Cc2c(O)n(Cc3ccco3)c(=O)[nH]c2=O)c(=O)n(-c2ccccc2)n1C	31%[38.3 µM]	-82*	?	25	-19%
CCOc1ccc(N2C(=O)/C(=C\c3cccs3)C(=O)NC2=S)cc1	16%	.	18µM*	.	.
COC[C@H]1OC(=O)c2coc3c2[C@@]1(C)C1=C(C3=O)C2CCC(=O)[C@@]2(C)C[C@H]1OC(C)=O (some centres not stated)	24%	.	28µM*!	.	35µM*!
CN1C(=O)C(=Cc2ccccc2Oc2ccc(Cl)c(F)c2)C(=O)N(C)C1=O	-4%[38.3 µM]	32	?	-7	11µM*
ClCc1ccccc1	-7%	.	-3%	.	-6%
COc1ccc(N2C(=O)NC(=O)/C(=C\c3ccccc3[N+](=O)[O-])C2=O)cc1	4%	.	19µM*	.	.
Cc1ccc(-n2c(O)c(/C=C3/C(c4ccccc4)=Nc4ccccc43)c(=O)[nH]c2=O)cc1	.	42	25µM*	-17	.
O=C(O)c1cc[c]([Hg][S]c2ncnc3nc[nH]c23)cc1	8%	.	0.89µM*	.	0.22µM*
COc1ccc(/C=C2\C(=O)NC(=O)N(CCC3=CCCCC3)C2=O)c(OC)c1	-1%	-12	0.32µM*	9	20µM*
CN(C)[C@@H]1C(=O)C(C(N)=O)=C(O)[C@]2(O)C(=O)C3=C(O)c4c(O)cccc4[C@@](C)(O)[C@H]3[C@H](O)[C@@H]12	-12%	.	?	-8[20.6 µM]	?
CCC(=NCCO)c1c(O)n(C2CCCCC2)c(=O)[nH]c1=O	-3%[38.3 µM]	14	6%	-6	-3%
CC(C)c1cc2c(c(O)c1O)[C@]1(C(=O)O)CCCC(C)(C)C1CC2 (some centres not stated)	29%	.	16µM*	.	3.2µM*
CCOC(=O)c1ccc(NC(=O)C2C3C=CC(O3)C2C(=O)O)cc1 (configuration not stated)	-16%[38.3 µM]	-91*	10µM*	0	-9%
NC(=O)c1sc2nc3c(c(-c4cccs4)c2c1N)CCCC3	-6%	20	?	.	?
C=CCc1cc(C=C2C(=O)N(C)C(=O)N(C)C2=O)cc(OCC)c1OCc1ccccc1	-6%	-114*	25µM*	.	14µM*
Cc1cccc(C2=NCC(=O)N(CC(=O)NCc3ccco3)c3sc4c(c32)CCCC4)c1	38%[38.3 µM]	?	20µM*	7	28µM*
CN(CC(=O)N[C@H](CO)Cc1ccccc1)C(=O)[C@H](CCS(C)=O)NC(=O)[C@@H](N)Cc1ccc(O)cc1 (some centres not stated)	2%	.	-4%	.	.
CC[C@@H](CO)NC(=O)[C@H]1C=C2c3cccc4c3c(cn4C)C[C@H]2N(C)C1	-4%	.	?	-3	?
CCN(CCNc1ccc([N+](=O)[O-])c2cccnc12)S(=O)(=O)c1ccc(Cl)cc1	5%[38.3 µM]	-2	2.8µM*	2	-11%
SMILES	IMPase Li cell	PNC inhibitor	ALDH1A1 inh	IMPase inh	HPGD inh
C[N+]1(C)CCc2cc3c(cc2[C@@H]1[C@@H]1OC(=O)c2c1ccc1c2OCO1)OCO3	.	.	.	6	.
C[C@H](NC(=O)[C@@H](N)Cc1ccc(O)cc1)C(=O)NCC(=O)N(C)[C@@H](Cc1ccccc1)C(=O)N[C@H](CO)CCS(C)=O (some centres not stated)	2%	.	6%	.	.
C=CCN1C(=O)NC(=O)/C(=C/c2cccn2C)C1=O	7%[38.3 µM]	-7	4%	9	-23%
Nc1c2c(nc3sc4c(c13)CCCCC4)CCCC2	16%	-113*	?	.	-17%
CN(C)CCCc1cccnc1	3%	.	2%[13.5 µM]	.	-7%
CCCCn1c(=O)c(C=Nc2ccc(Cl)cc2)c(O)n(Cc2ccco2)c1=O	17%	?	?	.	?

Source: PubChem BioAssay (National Center for Advancing Translational Sciences (NCATS))
